# Measurements taken from PubChem BioAssay (EPA / NIEHS).
# “And” between values parts separate entries of the source, which are not always exact repeats. Equal values may be shown once. Results filed as inconclusive are left out. More than one record can exist for a structure, and the calls need not agree. The source made the active and inactive calls. The calls were made as follows, unless noted: active = hit-call score of the fitted dose curve at least 0.9, where 1 is the maximum; inconclusive = response in the unintended direction; inactive = score below 0.9.
# How the values were obtained:
# NCBI gene 24521 = assay: NVS_IC_rKATPCh: NovaScreen (NVS) Ion Channel Assay for rat Potassium Channel, ATP-Sensitive (KATPCh) (AID 2283319)
# Method in brief: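 Rat cortical membranes; radioligand binding at ATP-sensitive K channel site, filter-based scintillation counting 2 h after dosing. Single-point duplicate screen at 25 uM, hits rerun in concentration-response up to 50 uM; loss of signal versus DMSO.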
# [1] = target: rat Gamma-Aminobutyric Acid Type A Receptor, Non-Selective (GABAR-NonSelective), Gabra1 (gene 29705) (UniProt P62813); assay: NVS_LGIC_rGABAR_NonSelective: NovaScreen (NVS) Ligand-Gated Ion Channel Assay for rat Gamma-Aminobutyric Acid Type A Receptor, Non-Selective (GABAR-NonSelective) (AID 2283326)
# Method in brief: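 Radioligand displacement on rat whole-brain extract, 1 h, filter scintillation readout; signal loss fitted versus DMSO. Primary screen in duplicate at 25 uM; hits (e.g. ≥30% inhibition) retested in concentration-response up to 50 uM.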
# [2] = target: rat Opioid Receptor, Non-selective Sodium (Na+) Binding, Oprm1 (gene 25601) (UniProt P33535); assay: NVS_GPCR_rOpiate_NonSelectiveNa: NovaScreen (NVS) G Protein-Coupled Receptor Assay for rat Opioid Receptor, Non-selective Sodium (Na+) Binding (AID 2283311)
# Method in brief: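 Rat forebrain membranes, radioligand displacement with filter scintillation counting, 1.5 h incubation. Screened in duplicate at 25 µM; hits then run in concentration-response up to 50 µM; loss of binding fitted versus DMSO.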
# [3] = target: rat Neonicotinoid receptor (NNR), Chrna7 (gene 25302) (UniProt Q05941); assay: NVS_LGIC_rNNR_BungSens: NovaScreen (NVS) Ligand-Gated Ion Channel Assay for rat Neonicotinoid receptor (NNR) (AID 2283315)
# Method in brief: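 Radioligand displacement binding on rat cortical membranes, 2.5 h incubation, filtration and scintillation counting. Loss of specific binding fitted relative to DMSO.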
# [4] = target: rat Opioid Receptor, Non-selective Binding, Oprm1 (gene 25601) (UniProt P33535); assay: NVS_GPCR_rOpiate_NonSelective: NovaScreen (NVS) G Protein-Coupled Receptor Assay for rat Opioid Receptor, Non-selective Binding (AID 2283318)
# Method in brief: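 Rat forebrain membranes, cell-free radioligand binding with filter-based scintillation counting, read 1.5 h after dosing. Primary screen in duplicate at 25 uM; actives retested in concentration series. Loss of signal versus DMSO baseline scored.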
# [5] = NVS_IC_rCaDHPRCh_L: NovaScreen (NVS) Ion Channel Assay for rat Calcium Channel, Type L, Dihydropyridine Site (CaDHPRCh_L) (AID 2283320)
# Method in brief: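 Radioligand binding to dihydropyridine site on rat cortical membranes, filter-based scintillation counting, 1 h after dosing. Screened in duplicate at 25 uM; actives rerun in concentration-response up to 50 uM. Loss of signal versus DMSO baseline.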
# [6] = target: Sodium channel protein type 1 subunit alpha (Rattus norvegicus) (UniProt P04774); assay: NVS_IC_rNaCh_site2: NovaScreen (NVS) Ion Channel Assay for rat Sodium Channel, Site 2 (NaCh) (AID 2283322);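 also: hit means loss of radioligand binding signal relative to DMSO so AC50 marks displacement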
# Method in brief: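 Membranes: rat forebrain. Format: competitive radioligand displacement, filter separation, scintillation readout, 1 h exposure. Primary screen in duplicate at 25 uM; actives retested in concentration series.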
# [7] = target: human Serotonin, 5-Hydroxytryptamine Receptor 3 (5HT3), HTR3A (gene 3359) (UniProt P46098); assay: NVS_LGIC_h5HT3: NovaScreen (NVS) Ligand-Gated Ion Channel Assay for human Serotonin, 5-Hydroxytryptamine Receptor 3 (5HT3) (AID 2283325)
# Method in brief: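 Radioligand displacement binding to human 5-HT3 from HEK293 membranes, read by filter-based scintillation counting after 1 h. Screen at 25 uM in duplicate; chemicals passing threshold were retested in concentration-response up to 50 uM.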
# [8] = target: rat Glutamate, NMDA Agonist Site (GluNMDA), Grin1 (gene 24408) (UniProt P35439); assay: NVS_LGIC_rGluNMDA_Agonist: NovaScreen (NVS) Ligand-Gated Ion Channel Assay for rat Glutamate, NMDA Agonist Site (GluNMDA) (AID 2283327)
# Method in brief: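 Rat forebrain membranes, radioligand binding in the agonist-site protocol; 1 h after dosing; filter-based scintillation counting. Single-concentration duplicate screen at 25 uM, then concentration-response up to 50 uM for actives; gain-of-signal vs DMSO.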
# [9] = target: human Peripheral-type Benzodiazepine Receptor (PBR), TSPO (gene 706) (UniProt P30536); assay: NVS_MP_hPBR: NovaScreen (NVS) Membrane Protein Assay for human Peripheral-type Benzodiazepine Receptor (PBR) (AID 2283331);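 also: hits reduce radioligand binding relative to DMSO baseline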
# Method in brief: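 Radioligand displacement on human colonic cell membranes, 1 h incubation; bound radioactivity by filtration and scintillation counting. Primary screen in duplicate at 25 uM single concentration, actives followed up in concentration series; loss of binding versus DMSO.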
# [10] = target: human Androgen Receptor (AR), AR (gene 367) (UniProt P10275); assay: NVS_NR_hAR: NovaScreen (NVS) Nuclear Receptor Binding Assay for human Androgen Receptor (AR) (AID 2283332)
# Method in brief: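 LnCAP cell-free extract; radioligand displacement read by scintillation counting after 20 h. Primary screen single concentration 25 uM in duplicate, actives then run as concentration series; loss-of-signal fitted relative to DMSO baseline.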
# [11] = NVS_IC_rCaBTZCHL: NovaScreen (NVS) Ion Channel Assay for Calcium Channel, Type L, Benzothiazepine Site (CaBTZCHL) (AID 2283337)
# Method in brief: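 Radioligand displacement at the benzothiazepine site using rat cortical membranes; bound label measured by filtration and scintillation counting 1.5 h after dosing. Single-point 25 uM in duplicate, then concentration series; DMSO baseline.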
# [12] = target: rat Somatostatin Receptor (SST), Sstr1 (gene 25033) (UniProt P28646); assay: NVS_GPCR_rSST: NovaScreen (NVS) G Protein-Coupled Receptor Assay for rat Somatostatin Receptor (SST) (AID 2283314)
# Method in brief: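 Rat forebrain membranes; radioligand displacement read by filter-based scintillation counting 1 h after dosing. Primary screen in duplicate at 25 uM. Actives (e.g., 30% inhibition) were rerun as concentration-response to 50 uM max and fitted against DMSO.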
# [13] = target: rat Vasopressin 1 Receptor (V1), Avpr1a (gene 25107) (UniProt P30560); assay: NVS_GPCR_rV1: NovaScreen (NVS) G Protein-Coupled Receptor Assay for rat Vasopressin 1 Receptor (V1) (AID 2283316)
# Method in brief: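 Radioligand binding on rat liver membranes, 1.5 h incubation, filter-based scintillation counting. Single 25 uM screen in duplicate; chemicals meeting threshold (e.g. 30% inhibition) run in concentration-response up to 50 uM.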
# [14] = target: rat Glutamate, AMPA Site (AMPA), Gria1 (gene 50592) (UniProt P19490); assay: NVS_LGIC_rAMPA: NovaScreen (NVS) Ligand-Gated Ion Channel Assay for rat Glutamate, AMPA Site (AMPA) (AID 2283324)
# Method in brief: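 Rat forebrain membranes; radioligand binding read 1 h after dosing by filtration and scintillation counting. Duplicate single-point screen at 25 uM, then concentration-response to 50 uM for threshold hits (e.g. 30% inhibition); loss of signal vs DMSO.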
# [15] = target: rat Thyrotropin Releasing Hormone Receptor (TRH), Trhr (gene 25570) (UniProt Q01717); assay: NVS_GPCR_rTRH: NovaScreen (NVS) G Protein-Coupled Receptor Assay for rat Thyrotropin Releasing Hormone Receptor (TRH) (AID 2283329);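 also: hit means lower bound tracer signal versus DMSO baseline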
# Method in brief: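 Rat forebrain membrane prep, radioligand displacement, filter scintillation readout at 4 h. Single conc 25 uM, duplicate; actives retested as concentration series. DMSO = negative control/baseline.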
# [16] = target: Voltage-gated inwardly rectifying potassium channel KCNH2 (Homo sapiens) (UniProt Q12809); assay: NVS_IC_hKhERGCh: NovaScreen (NVS) Ion Channel Assay for human Potassium Channel ERG (KhERGCh) (AID 2283333)
# Method in brief: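 Cell-free radioligand competition binding on hERG protein extracted from CHO cells, read by filter-based scintillation counting 0.75 h after dosing. Primary screen at 25 uM in duplicate, actives followed in concentration series. Signal loss fitted versus DMSO.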
# [17] = target: Glutamate receptor ionotropic, kainate 1 (Rattus norvegicus) (UniProt P22756); assay: NVS_IC_rKAR: NovaScreen (NVS) Ion Channel Assay for rat Kainic Acid Receptors (KAR) (AID 2283334; active = hit-call score of the fitted dose curve at least 0.9, where 1 is the maximum; inactive = score below 0.9)
# Method in brief: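 Radioligand displacement binding using rat forebrain membranes, 1 h incubation, filter-based scintillation counting. Screened in duplicate at 25 uM, with actives retested in concentration-response up to 50 uM; fitted against DMSO.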
# rat Thyrotropin Releasing Hormone Receptor (TRH), Trhr (gene 25570), sequence (Q01717 whole entry, looked up): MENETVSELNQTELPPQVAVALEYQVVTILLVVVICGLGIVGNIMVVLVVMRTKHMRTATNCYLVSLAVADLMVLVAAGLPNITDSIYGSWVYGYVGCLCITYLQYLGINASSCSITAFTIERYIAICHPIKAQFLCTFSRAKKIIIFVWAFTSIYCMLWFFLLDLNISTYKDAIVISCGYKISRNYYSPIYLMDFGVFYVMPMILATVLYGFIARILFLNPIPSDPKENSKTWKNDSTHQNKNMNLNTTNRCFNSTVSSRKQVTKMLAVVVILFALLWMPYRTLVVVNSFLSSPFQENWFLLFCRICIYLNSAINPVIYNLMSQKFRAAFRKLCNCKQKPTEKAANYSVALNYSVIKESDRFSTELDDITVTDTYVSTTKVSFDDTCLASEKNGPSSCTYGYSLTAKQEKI
# human Androgen Receptor (AR), AR (gene 367), sequence (P10275 whole entry, looked up): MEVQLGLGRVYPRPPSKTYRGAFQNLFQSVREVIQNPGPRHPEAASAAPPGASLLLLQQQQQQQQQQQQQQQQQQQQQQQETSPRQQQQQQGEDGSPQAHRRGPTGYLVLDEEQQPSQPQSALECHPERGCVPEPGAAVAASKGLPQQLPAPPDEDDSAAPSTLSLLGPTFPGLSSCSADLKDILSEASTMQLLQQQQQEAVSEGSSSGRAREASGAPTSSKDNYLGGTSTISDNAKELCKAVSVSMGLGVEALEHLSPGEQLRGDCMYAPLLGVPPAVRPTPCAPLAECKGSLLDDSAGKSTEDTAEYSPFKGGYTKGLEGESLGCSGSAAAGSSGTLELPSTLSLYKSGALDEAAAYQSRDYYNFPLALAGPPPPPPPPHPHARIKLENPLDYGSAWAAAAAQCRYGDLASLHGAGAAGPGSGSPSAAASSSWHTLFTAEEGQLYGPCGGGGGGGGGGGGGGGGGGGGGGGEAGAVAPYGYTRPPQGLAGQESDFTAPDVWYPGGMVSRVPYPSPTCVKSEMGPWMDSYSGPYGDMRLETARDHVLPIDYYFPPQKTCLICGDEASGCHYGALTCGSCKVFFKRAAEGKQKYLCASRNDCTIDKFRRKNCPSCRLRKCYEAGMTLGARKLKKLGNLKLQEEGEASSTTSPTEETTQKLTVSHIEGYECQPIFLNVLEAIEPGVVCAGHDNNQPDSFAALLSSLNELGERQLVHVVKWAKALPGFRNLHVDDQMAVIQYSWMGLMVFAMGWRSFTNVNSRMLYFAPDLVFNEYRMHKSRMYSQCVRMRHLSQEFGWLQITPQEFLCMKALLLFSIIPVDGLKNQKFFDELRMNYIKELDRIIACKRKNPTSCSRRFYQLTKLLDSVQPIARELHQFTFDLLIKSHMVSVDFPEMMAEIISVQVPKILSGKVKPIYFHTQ
# rat Gamma-Aminobutyric Acid Type A Receptor, Non-Selective (GABAR-NonSelective), Gabra1 (gene 29705), sequence (P62813 whole entry, looked up): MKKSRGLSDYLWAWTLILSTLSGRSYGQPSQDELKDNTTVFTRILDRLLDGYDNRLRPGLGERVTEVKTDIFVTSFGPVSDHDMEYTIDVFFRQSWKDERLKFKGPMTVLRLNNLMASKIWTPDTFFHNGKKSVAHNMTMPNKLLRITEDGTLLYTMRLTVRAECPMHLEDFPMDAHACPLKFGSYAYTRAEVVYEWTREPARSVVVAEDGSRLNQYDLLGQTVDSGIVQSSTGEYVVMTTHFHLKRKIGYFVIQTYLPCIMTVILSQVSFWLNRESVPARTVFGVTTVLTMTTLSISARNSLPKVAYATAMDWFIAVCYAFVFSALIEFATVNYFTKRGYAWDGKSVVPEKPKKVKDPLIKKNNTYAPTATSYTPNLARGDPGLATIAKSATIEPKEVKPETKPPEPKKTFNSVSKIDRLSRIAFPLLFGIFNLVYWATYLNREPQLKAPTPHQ
# human Peripheral-type Benzodiazepine Receptor (PBR), TSPO (gene 706), sequence (P30536 whole entry, looked up): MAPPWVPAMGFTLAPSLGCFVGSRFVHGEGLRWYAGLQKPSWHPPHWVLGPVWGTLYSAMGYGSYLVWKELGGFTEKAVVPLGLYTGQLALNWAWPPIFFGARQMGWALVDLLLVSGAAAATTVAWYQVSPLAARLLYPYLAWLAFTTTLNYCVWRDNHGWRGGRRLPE
# rat Somatostatin Receptor (SST), Sstr1 (gene 25033), sequence (P28646 whole entry, looked up): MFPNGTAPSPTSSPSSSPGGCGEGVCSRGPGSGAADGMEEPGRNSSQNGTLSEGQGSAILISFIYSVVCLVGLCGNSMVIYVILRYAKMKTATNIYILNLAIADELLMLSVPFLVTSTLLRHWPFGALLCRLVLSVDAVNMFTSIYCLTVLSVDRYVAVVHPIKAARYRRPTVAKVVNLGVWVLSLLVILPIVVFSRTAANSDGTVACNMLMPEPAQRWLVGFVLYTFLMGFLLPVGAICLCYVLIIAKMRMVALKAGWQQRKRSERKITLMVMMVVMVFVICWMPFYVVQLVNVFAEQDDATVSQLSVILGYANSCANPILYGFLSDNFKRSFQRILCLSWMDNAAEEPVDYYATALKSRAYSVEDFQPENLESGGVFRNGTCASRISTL
# rat Glutamate, AMPA Site (AMPA), Gria1 (gene 50592), sequence (P19490 whole entry, looked up): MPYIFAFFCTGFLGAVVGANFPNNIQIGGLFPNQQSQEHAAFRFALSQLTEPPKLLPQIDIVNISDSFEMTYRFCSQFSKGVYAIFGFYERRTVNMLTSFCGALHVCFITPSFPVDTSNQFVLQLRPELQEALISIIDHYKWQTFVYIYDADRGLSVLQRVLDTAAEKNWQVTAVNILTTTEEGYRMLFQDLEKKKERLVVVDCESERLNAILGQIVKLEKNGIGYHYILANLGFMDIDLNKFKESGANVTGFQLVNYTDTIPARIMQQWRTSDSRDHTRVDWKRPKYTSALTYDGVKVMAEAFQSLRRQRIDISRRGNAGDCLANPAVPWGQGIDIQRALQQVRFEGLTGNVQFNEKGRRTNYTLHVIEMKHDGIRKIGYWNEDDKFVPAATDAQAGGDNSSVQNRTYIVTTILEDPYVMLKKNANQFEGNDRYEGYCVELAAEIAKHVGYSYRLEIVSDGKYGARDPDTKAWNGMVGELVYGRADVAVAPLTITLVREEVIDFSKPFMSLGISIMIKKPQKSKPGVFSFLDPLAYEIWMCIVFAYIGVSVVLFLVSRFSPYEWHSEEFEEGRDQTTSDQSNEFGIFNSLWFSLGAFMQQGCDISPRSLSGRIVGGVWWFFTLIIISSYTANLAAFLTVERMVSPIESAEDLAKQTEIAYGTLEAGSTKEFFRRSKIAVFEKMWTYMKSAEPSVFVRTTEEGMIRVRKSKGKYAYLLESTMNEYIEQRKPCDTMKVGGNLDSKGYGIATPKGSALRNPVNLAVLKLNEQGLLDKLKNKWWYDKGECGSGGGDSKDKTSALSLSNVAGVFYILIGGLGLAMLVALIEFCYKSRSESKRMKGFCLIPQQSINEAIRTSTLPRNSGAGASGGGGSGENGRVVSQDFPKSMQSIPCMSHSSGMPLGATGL
# rat Opioid Receptor, Non-selective Binding, Oprm1 (gene 25601), sequence (P33535 whole entry, looked up): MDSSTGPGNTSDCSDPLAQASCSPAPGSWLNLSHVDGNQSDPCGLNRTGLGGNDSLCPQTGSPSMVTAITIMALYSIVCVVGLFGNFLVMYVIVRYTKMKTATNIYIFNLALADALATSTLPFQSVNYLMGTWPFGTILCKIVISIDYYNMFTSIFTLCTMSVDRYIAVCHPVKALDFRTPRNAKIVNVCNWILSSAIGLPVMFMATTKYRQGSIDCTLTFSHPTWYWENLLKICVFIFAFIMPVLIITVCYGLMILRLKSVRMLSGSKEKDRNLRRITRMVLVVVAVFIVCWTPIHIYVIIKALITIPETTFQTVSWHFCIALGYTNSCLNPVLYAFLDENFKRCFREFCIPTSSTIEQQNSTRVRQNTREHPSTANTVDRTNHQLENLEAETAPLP
# rat Opioid Receptor, Non-selective Sodium (Na+) Binding, Oprm1 (gene 25601), sequence (P33535 whole entry, looked up): as above
# rat Neonicotinoid receptor (NNR), Chrna7 (gene 25302), sequence (Q05941 whole entry, looked up): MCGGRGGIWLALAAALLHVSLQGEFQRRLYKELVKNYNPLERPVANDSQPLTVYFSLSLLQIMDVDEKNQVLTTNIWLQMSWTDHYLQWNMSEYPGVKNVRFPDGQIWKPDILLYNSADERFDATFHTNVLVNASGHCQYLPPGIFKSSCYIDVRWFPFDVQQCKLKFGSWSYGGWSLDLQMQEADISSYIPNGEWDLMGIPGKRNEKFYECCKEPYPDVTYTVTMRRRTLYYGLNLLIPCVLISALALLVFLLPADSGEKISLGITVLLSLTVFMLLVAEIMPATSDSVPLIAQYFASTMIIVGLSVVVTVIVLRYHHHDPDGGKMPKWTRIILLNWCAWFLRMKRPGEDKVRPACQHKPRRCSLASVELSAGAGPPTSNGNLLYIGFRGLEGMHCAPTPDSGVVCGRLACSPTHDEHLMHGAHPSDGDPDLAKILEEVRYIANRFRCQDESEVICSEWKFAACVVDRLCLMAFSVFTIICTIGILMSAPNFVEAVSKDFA
# human Serotonin, 5-Hydroxytryptamine Receptor 3 (5HT3), HTR3A (gene 3359), sequence (P46098 whole entry, looked up): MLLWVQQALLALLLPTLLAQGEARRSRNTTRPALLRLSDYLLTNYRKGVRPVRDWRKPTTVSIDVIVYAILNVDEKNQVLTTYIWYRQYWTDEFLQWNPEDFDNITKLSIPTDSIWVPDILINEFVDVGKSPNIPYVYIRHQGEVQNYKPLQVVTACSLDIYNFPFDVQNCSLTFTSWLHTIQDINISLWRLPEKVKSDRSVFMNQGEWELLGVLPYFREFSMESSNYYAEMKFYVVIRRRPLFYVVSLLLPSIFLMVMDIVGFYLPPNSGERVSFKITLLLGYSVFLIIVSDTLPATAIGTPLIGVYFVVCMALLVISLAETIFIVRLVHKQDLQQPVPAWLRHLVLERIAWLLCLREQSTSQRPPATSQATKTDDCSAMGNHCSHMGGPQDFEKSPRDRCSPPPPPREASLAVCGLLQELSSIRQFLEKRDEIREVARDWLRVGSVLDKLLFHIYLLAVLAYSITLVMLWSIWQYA
smiles,measurement,setting,value
c1ccc(Nc2ccccc2)cc1,outcome,NCBI gene 24521,inactive
same,outcome,[1],inactive
CC(C)(c1ccc(O)cc1)c1ccc(O)cc1,AC50,[2],25.4 µM (active) and 17 µM (active) and 20.5 µM (active)
same,outcome,[3],inactive
same,AC50,[4],25.4 µM (active) and 17.6 µM (active)
same,outcome,[5],inactive
same,AC50,[6],25.4 µM (active)
same,outcome,[6],inactive
same,outcome,[7],inactive
same,AC50,[8],19.7 µM (active) and 25.4 µM (active) and 15 µM (active)
same,outcome,[9],inactive
same,AC50,[10],9.86 µM (active) [middle of 4 runs]
same,outcome,[10],inactive
same,outcome,[11],inactive
CCCCC(CC)COC(=O)c1ccccc1C(=O)O (stereo unspecified),AC50,[9],39.2 µM (active)
COC(=O)CSc1cc(N=c2sc(=O)n3n2CCCC3)c(F)cc1Cl,outcome,[1],inactive
same,outcome,[9],inactive
S=C(S)NCCNC(=S)S.[Mn+2].[S-]C([S-])=NCCN=C([S-])[S-].[Zn+2],outcome,[2],inactive
same,AC50,[12],1.49 µM (active)
same,outcome,[12],inactive
same,outcome,[13],inactive
same,AC50,[14],4.81 µM (active)
same,outcome,[14],inactive
same,outcome,[8],inactive
same,AC50,[9],9.51 µM (active) and 4.71 µM (active) and 3.45 µM (active)
CCCCCCC(C)OC(=O)COc1nc(F)c(Cl)c(N)c1Cl (stereo unspecified),outcome,[9],inactive
N[C@@H](Cc1cc(I)c(Oc2ccc(O)c(I)c2)c(I)c1)C(=O)O,outcome,[3],inactive
COc1nc(C)nc(NC(=O)NS(=O)(=O)c2ccccc2OCCCl)n1,outcome,[9],inactive
CCOC(=O)C(C)Oc1ccc(Oc2cnc3cc(Cl)ccc3n2)cc1 (stereo unspecified),outcome,[1],inactive
CCOC(=O)c1ccc(O)cc1,outcome,[2],inactive
CC1(C)C(C=C(Cl)Cl)C1C(=O)OCc1cccc(Oc2ccccc2)c1 (stereo unspecified),outcome,[15],inactive
same,AC50,[9],40.2 µM (active)
CCOC(=O)NCCOc1ccc(Oc2ccccc2)cc1,outcome,[6],inactive
same,outcome,[9],inactive
CCNc1nc(N)nc(Cl)n1,outcome,[9],inactive
COC(=O)c1ccccc1C(=O)O,AC50,NCBI gene 24521,25 µM (active)
same,outcome,[9],inactive
C=CCOC(Cn1ccnc1)c1ccc(Cl)cc1Cl (stereo unspecified),outcome,[2],inactive
same,AC50,[4],9.36 µM (active)
same,AC50,[6],4.57 µM (active)
same,AC50,[15],17 µM (active)
same,AC50,[9],10.6 µM (active)
same,AC50,[16],12.5 µM (active)
same,outcome,[17],inactive
COC(=O)c1ccccc1S(=O)(=O)NC(=O)Nc1nc(OC(F)F)cc(OC(F)F)n1,AC50,[12],36.3 µM (active)
same,outcome,[15],inactive
